From PubChem BioAssay
Calls of active or inactive are those of the source. No rule for the calls is given here.

Each compound was assayed against Pantothenate synthetase (Mycobacterium tuberculosis (strain ATCC 25618 / H37Rv)) (UniProt P9WIL5) (assay: Coupled enzyme confirmation of inhibitors against recombinant Mtb PanC (AID 375;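 also: 0% = full reaction with vehicle and 100% = no enzyme background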)). Settings: coupled enzyme assay; at 10 µM, stronger effect = higher value.
Pantothenate synthetase (Mycobacterium tuberculosis (strain ATCC 25618 / H37Rv)), sequence (P9WIL5 whole entry, looked up): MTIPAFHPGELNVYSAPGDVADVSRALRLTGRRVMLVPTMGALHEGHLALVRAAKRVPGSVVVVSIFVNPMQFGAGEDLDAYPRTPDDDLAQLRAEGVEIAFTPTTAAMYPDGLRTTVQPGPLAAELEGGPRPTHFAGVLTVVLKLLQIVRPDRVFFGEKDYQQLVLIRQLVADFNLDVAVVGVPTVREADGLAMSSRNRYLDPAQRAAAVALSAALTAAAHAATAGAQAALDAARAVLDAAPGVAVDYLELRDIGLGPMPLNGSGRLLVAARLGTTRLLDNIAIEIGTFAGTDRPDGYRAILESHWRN

Row | Compound | inhibition
1 | CCC(=O)Nc1cc(C)c(NC(=O)C23CC4CC(CC(C4)C2)C3)cn1 | 5% (inactive)
2 | CC1CCCCC1NC(=O)c1nn(C)c(=O)c2ccccc12 (stereo not given) | 0% (inactive)
3 | Cc1cc(C)c(C#N)c(SCC(=O)Nc2ccc(S(=O)(=O)Nc3onc(C)c3C)cc2)n1 | 0% (inactive)
4 | CC1CNCCN1S(=O)(=O)c1cccc2cnccc12 (stereo not given) | 5% (inactive)
5 | CCOC(=O)N1CCN(c2c(N3CCN(c4ccccn4)CC3)c(=O)c2=O)CC1 | 0% (inactive)
6 | Cc1cc(C)n2nc(SCC(=O)N(C)c3ccccc3)nc2n1 | 1% (inactive)
7 | COc1ccc(CN(C(=O)c2ccccc2OC)C2CCS(=O)(=O)C2)cc1 (stereo not given) | 0% (inactive)
8 | C[N+]12CCC(CC1)C(OC(=O)C(O)(c1ccccc1)c1ccccc1)C2 (stereo not given) | 0% (inactive)
9 | O=C(O)Cn1nc2ccccc2n1 | 0% (inactive)
10 | CCCCn1c(SCC(=O)NCc2ccccc2)nc2ccc(N3CCOCC3)cc2c1=O | 0% (inactive)
11 | Cc1cccc(CC(=O)Nc2c3c(nn2-c2cccc(Cl)c2)CS(=O)C3)c1 (stereo not given) | 2% (inactive)
12 | COc1cc(C2c3c(n[nH]c3C)C(=O)N2c2ccc(Br)cc2)ccc1O (stereo not given) | 4% (inactive)
13 | CCOc1ccc(-c2nc(C#N)c(NCc3ccc4c(c3)OCO4)o2)cc1 | 3% (inactive)
14 | O=C(CSc1ncn[nH]1)NC1CC2CCC1C2 (stereo not given) | 0% (inactive)
15 | COCCN(CC(=O)Nc1ccccc1C)S(=O)(=O)c1ccc(S(=O)(=O)N2CCCC2)cc1 | 0% (inactive)
16 | Cc1ccc(C(=O)NC(Cc2c[nH]c3ccccc23)C(=O)O)o1 (stereo not given) | 0% (inactive)
17 | O=C(CSc1nc2cc(Cl)ccc2s1)N1CCN(C(=O)c2ccco2)CC1 | 9% (inactive)
18 | Cn1c(C(=O)NCc2cccnc2)cc2sccc21 | 0% (inactive)
19 | CSc1nc2c(c(=O)n1C)SC(C)C2 (stereo not given) | 0% (inactive)
20 | CC(C)(C)OC(=O)N1CCN(c2ccc(NC(=O)c3cc4ccccc4oc3=O)cc2)CC1 | 6% (inactive)

Row | Compound | inhibition
21 | Cc1nnc2n(-c3ccccc3)c(=O)c3c4c(sc3n12)CCCC4 | 2% (inactive)
22 | Cc1cc(C)n(S(=O)(=O)c2cc(C(=O)O)c(Cl)cc2Cl)n1 | 0% (inactive)
23 | CC(=O)[C@@]1(O)CC[C@H]2[C@@H]3C[C@H](C)C4=CC(=O)C=C[C@]4(C)[C@@]3(F)[C@@H](O)C[C@@]21C | 6% (inactive)
24 | N#CC(C(=O)Nc1ccc(Cl)c(Cl)c1)=C1Nc2ccccc2N1 | 2% (inactive)
25 | CCn1nnc(-c2ccccc2NC(=O)c2ccc(-n3cnnn3)cc2)n1 | 9% (inactive)
26 | FC(F)Oc1cccc2cccnc12 | 6% (inactive)
27 | COC(=O)Nc1ccc(S(=O)(=O)N(C)CC(F)(F)C(F)F)cc1 | 6% (inactive)
28 | O=S(=O)(c1cccc2c(S(=O)(=O)N3CCCC3)cccc12)N1CCCC1 | 0% (inactive)
29 | Cc1ccc(CN2C(=O)CCC2C(=O)NCCCN2CCC(C)CC2)cc1 (stereo not given) | 8% (inactive)
30 | O=C(NCc1cccs1)C1CC(=O)N(C2CCCC2)C1 (stereo not given) | 2% (inactive)
31 | CCn1c(C(=O)OC)cc2c1ccn2-c1ccc(F)cc1 | 0% (inactive)
32 | CC(C)=CCCC(C)N(C=O)C(C)CCC=C(C)C (stereo not given) | 3% (inactive)
33 | Cc1ccc2cc(C#N)c(NCCCNC(=O)C3CCCO3)nc2c1 (stereo not given) | 0% (inactive)
34 | Cc1csc(NC(=O)CSc2nnc(Cc3cccn3C)n2-c2ccc(F)cc2)n1 | 0% (inactive)
35 | C=CCc1ccccc1OCC(O)CNC(C)C (stereo not given) | 8% (inactive)
36 | CC1CCc2cc(F)cc3c(=O)c(C(=O)O)cn1c23 (stereo not given) | 2% (inactive)
37 | CCOC(=O)c1ccc(Oc2nc(SC)nc(N(C)C)n2)cc1 | 1% (inactive)
38 | Cn1c(=O)[nH]c(=O)c2c1nc(NC1CCCCC1)n2CC(=O)NC1CCCCC1 | 0% (inactive)
39 | CCCC(=O)Nc1ccccc1-c1nnn(CC(=O)Nc2ccc(OC)cc2)n1 | 0% (inactive)
40 | COc1cc(N2C(=O)CSC23C(=O)Nc2ccccc23)cc(OC)c1OC (stereo not given) | 0% (inactive)
